# From PubChem BioAssay (NCI)
# About 79,000 compounds went through this panel and 15% of them were active in at least one assay; those are over-represented in the sample as a whole. A number with no mark means an inactive call. The source made the active and inactive calls. Rule as the data show it: active = growth inhibition above about 70%; inactive = the rest.
# Columns and labels:
# [1] = NCI Yeast Anticancer Drug Screen. Data for the rad50 strain (AID 155);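 also: 0% = growth of vehicle-only cultures of the same strain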; conditions: S. cerevisiae rad50 strain growth inhibition, stronger effect = higher value
# Outline: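 Vehicle-treated cultures provide the reference for the growth inhibition reported for compound-exposed, repair-deficient yeast.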
# [2] = NCI Yeast Anticancer Drug Screen. Data for the mec2-1 strain (AID 157); conditions: S. cerevisiae mec2-1 strain, stronger effect = higher value
# Outline: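 Compounds were applied to mec2-1 yeast cells. Their growth was then compared with that of vehicle-treated cultures to give growth inhibition.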
# [3] = NCI Yeast Anticancer Drug Screen. Data for the sgs1 mgt1 strain (AID 161);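 also: 0% = growth of cultures given vehicle only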; conditions: S. cerevisiae sgs1 mgt1 strain, stronger effect = higher value
# Outline: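 Growth of a repair-deficient yeast mutant was monitored after compound treatment and expressed as inhibition relative to vehicle-treated cultures.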
# [4] = NCI Yeast Anticancer Drug Screen. Data for the cln2 rad14 strain (AID 165);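 also: 0% = growth equal to vehicle treated cultures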; conditions: S. cerevisiae cln2 rad14 strain, stronger effect = higher value
# Outline: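 Strain: cln2 rad14 yeast, altered in cell cycle control and DNA damage repair. Read-out: growth inhibition vs vehicle.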
# [5] = NCI Yeast Anticancer Drug Screen. Data for the bub3 strain (AID 167); conditions: S. cerevisiae bub3 mutant strain, stronger effect = higher value
# Outline: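 Mutant yeast screening strain plus compound; vehicle-treated cultures serve as the 0% inhibition reference.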
# [6] = NCI Yeast Anticancer Drug Screen. Data for the mlh1 rad18 strain (AID 175); conditions: S. cerevisiae mlh1 rad18 strain growth inhibition, stronger effect = higher value
# Outline: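 A repair-deficient yeast strain is exposed to test compound, and growth is scored relative to vehicle-treated controls.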
# [7] = at 5.0 µM (retest, dose inferred, filed as 0.5)
# [8] = at 50.0 µM (retest, dose inferred, filed as 5.0)
Compound,"growth inhibition [1, 7]","growth inhibition [1, 8]",growth inhibition ([1]; at 50.0 µM),"growth inhibition [2, 7]","growth inhibition [2, 8]",growth inhibition ([2]; at 50.0 µM),"growth inhibition [3, 7]","growth inhibition [3, 8]",growth inhibition ([3]; at 50.0 µM),"growth inhibition [4, 7]","growth inhibition [4, 8]",growth inhibition ([4]; at 50.0 µM),"growth inhibition [5, 7]","growth inhibition [5, 8]",growth inhibition ([5]; at 50.0 µM),"growth inhibition [6, 7]","growth inhibition [6, 8]",growth inhibition ([6]; at 50.0 µM)
CC(=O)OC1=C(Br)CCc2ccccc21,13%,99% (active),98.2% (active),13%,100% (active),97.3% (active),41%,99% (active),91.2% (active),11%,98% (active),86.3% (active),18%,100% (active),88.3% (active),39%,99% (active),89.6% (active)
S=C(N/N=C/c1ccco1)NC12CC3CC(CC(C3)C1)C2,29%,94% (active),2.95%,24%,95% (active),8.05%,76% (active),96% (active),10.9%,51%,91% (active),-0.25%,71% (active),93% (active),13.4%,47%,94% (active),26.2%
O=C(CC1CCCC(CC(=O)c2ccccc2)N1CCc1ccccc1)c1ccccc1 (stereo not given),39%,97% (active),89.7% (active),23%,99% (active),90.6% (active),41%,98% (active),92.8% (active),27%,97% (active),91.8% (active),41%,98% (active),89.7% (active),34%,98% (active),89.2% (active)
COc1ccc(NC(=O)CSC(N)=O)cc1,5%,12%,49.1%,-1%,20%,23.2%,3%,18%,64.1%,0%,-5%,21.9%,3%,25%,53%,3%,12%,51.6%
NC(CSSCC(N)=NCCCCCSC12CC3CC(CC(C3)C1)C2)=NCCCCCSC12CC3CC(CC(C3)C1)C2,-2%,22%,99.2% (active),1%,11%,99.6% (active),1%,12%,99.5% (active),3%,2%,98.8% (active),5%,15%,98.7% (active),0%,16%,99.3% (active)
Cc1ccc(S(=O)(=O)Oc2c([N+](=O)[O-])cc(C)cc2[N+](=O)[O-])cc1,29%,54%,96.6% (active),10%,29%,97.6% (active),14%,21%,98.2% (active),-1%,17%,82.7% (active),5%,34%,94% (active),17%,59%,95.1% (active)
Oc1ccc(C2(c3ccc(O)c(Cl)c3)CC3CCC2C3)cc1Cl (stereo not given),98% (active),98% (active),98% (active),99% (active),99% (active),99.2% (active),99% (active),98% (active),99.3% (active),99% (active),98% (active),99% (active),99% (active),98% (active),98.8% (active),99% (active),97% (active),98.7% (active)
O=C(O)C1C(C(=O)Nc2ccc3c(c2)Cc2ccccc2-3)C2(Cl)C(Cl)=C(Cl)C1(Cl)C2(Cl)Cl (stereo not given),31%,99% (active),98.4% (active),27%,99% (active),98.7% (active),47%,99% (active),98.5% (active),31%,99% (active),98.3% (active),14%,99% (active),98.3% (active),46%,99% (active),98.3% (active)
O=C(O)c1cc(C(=O)O)c(C(=O)O)cc1C(=O)O.[NH-]C1CCCC1.[NH-]C1CCCC1.[NH-]C1CCCC1.[NH-]C1CCCC1.[Pt+2].[Pt+2],4%,99% (active),99.5% (active),10%,100% (active),99.6% (active),15%,99% (active),99.5% (active),0%,99% (active),99% (active),-1%,99% (active),99% (active),16%,99% (active),99% (active)
Nc1cc(Cl)c(I)cc1Cl,7%,98% (active),74.5% (active),-15%,99% (active),15.8%,-1%,100% (active),50.1%,-7%,97% (active),32.3%,-8%,99% (active),69.2%,34%,99% (active),86.8% (active)
O=C(CC1C=Cc2ccccc2N1C(=O)c1ccccc1)c1ccccc1 (stereo not given),1%,85% (active),83% (active),-4%,76% (active),76.5% (active),-7%,82% (active),37.8%,-17%,77% (active),73% (active),21%,93% (active),86% (active),-2%,87% (active),88.5% (active)
COc1ccc(C(c2ccc(OC)cc2)c2ccccc2C(=O)O)cc1,-5%,64%,37.8%,-14%,31%,27.1%,16%,48%,35.1%,18%,39%,35.9%,20%,56%,18.1%,41%,73% (active),54.9%
Fc1ccc(NC(=S)SCc2ccc(Cl)c(Cl)c2)cc1,4%,92% (active),98.1% (active),3%,91% (active),99% (active),0%,97% (active),98.8% (active),-3%,92% (active),98.3% (active),3%,90% (active),98.2% (active),0%,94% (active),98.8% (active)
CCS(=O)(=O)/C=C\S(=O)(=O)CC,-154%,-117%,37.2%,-52%,-36%,47.5%,-64%,-43%,47.3%,-49%,-37%,-12.7%,-65%,-59%,88.3% (active),-147%,-70%,69%
NC(=O)C1CCN(N=Nc2c(-c3ccccc3)n[nH]c2-c2ccccc2)CC1,79% (active),99% (active),99.4% (active),99% (active),100% (active),99.5% (active),99% (active),100% (active),99.5% (active),99% (active),99% (active),99.3% (active),99% (active),99% (active),99.5% (active),99% (active),99% (active),99.2% (active)
CNC(=O)N(C)/N=C/c1ccc([N+](=O)[O-])o1,15%,67%,84.5% (active),4%,40%,50.5%,14%,78% (active),93.5% (active),0%,36%,54.6%,17%,55%,45.5%,24%,76% (active),91.8% (active)
CNc1ccc2c(c1)Cc1ccccc1-2,36%,92% (active),97.3% (active),3%,64%,91.8% (active),56%,86% (active),96.9% (active),2%,79% (active),92.8% (active),-7%,45%,77.2% (active),26%,92% (active),97.2% (active)
Cc1cc(N2C(=O)CCSC2=S)c([N+](=O)[O-])cc1C,32%,99% (active),99.3% (active),7%,99% (active),99.6% (active),60%,99% (active),99.5% (active),-5%,98% (active),98.5% (active),14%,99% (active),99.5% (active),65%,99% (active),99.4% (active)
O=C1C(Cl)C(c2cc(Br)cc(Br)c2O)N1n1cnc2ccccc2c1=O (stereo not given),15%,96% (active),89.8% (active),35%,94% (active),86.7% (active),25%,98% (active),94.5% (active),-16%,87% (active),59.2%,22%,98% (active),93% (active),20%,98% (active),97.7% (active)
O=C(NC(=O)C(F)(F)F)Nc1ccc(Cl)cc1,1%,0%,-35.8%,-2%,-8%,-1.15%,1%,1%,9.75%,4%,0%,57.1%,-1%,-2%,18.9%,-1%,-1%,0.8%
